From PubChem BioAssay AID2496 (Sanford-Burnham Center for Chemical Genomics, 2010)
Values without a mark were called inactive. The source made the active and inactive calls. No stated cut-off is given here; in the data, active means IC50 below about 40 µM; inactive means the rest.

Assay: HTRF spectral interference by compounds, SAR follow-up, artefact control, biochemical, fluorescence ratio (AID 2496)
Settings: HTRF spectral interference counter-screen

Compound | IC50
CC(=O)Oc1ccc(N2C(=O)C3C(C2=O)C2(C)C=CC3(C)O2)cc1 (configuration not stated) | 2.86 µM (active)
CCCc1ccc(/C=C2\C(=O)c3ccccc3C(O)=C2C(=O)OCC)cc1 | > 50 µM
CC(/C=C/c1ccco1)=NNC(=O)c1cccnc1 | > 50 µM
COc1ccc(CCNC(=O)c2cc(-c3ccco3)nc3ccccc23)cc1 | 15 µM (active)
CCOC(=O)N1CCN(C(=O)c2ccc3nc(-c4ccco4)c(-c4ccco4)nc3c2)CC1 | 6.55 µM (active)
CCNC(=O)COC(=O)c1cc(-c2ccco2)nc2ccccc12 | > 50 µM
CCCCc1ccc(/C=C2\C(=O)c3ccccc3C(O)=C2C(=O)OCC)cc1 | 4.14 µM (active)
Cc1ccc(S(=O)(=O)N(C)C)cc1NC(=O)c1cc(-c2ccco2)nc2ccccc12 | > 50 µM
CC(=O)NS(=O)(=O)c1ccc(NC(=O)/C=C/c2ccc(C)o2)cc1 | > 50 µM
COc1ccc(NC(=O)c2cc(-c3ccco3)nc3ccccc23)cc1S(=O)(=O)N1CCOCC1 | 37.2 µM (active)
CN(C(=O)COC(=O)c1cc(-c2ccco2)nc2ccccc12)C1CCS(=O)(=O)C1 (configuration not stated) | 26.6 µM (active)
O=C(COC(=O)c1c2c(nc3ccccc13)/C(=C/c1ccco1)CC2)NC1CCCC1 | 4.42 µM (active)
